“And” between values parts separate entries of the source, which are not always exact repeats. Equal entries are not always repeated. This is part of a sample that, as a whole, favours compounds with a hit. Of some 83,000 tested, about 20% had one in any assay.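 Single-dose data. Exposure time 48 hours. Values below 10 considered active.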 The source made the active and inactive calls.

The subject of this assay is MDA-MB-468 breast. The assay is described as follows: NCI-60 one-dose screen, 48 h (100 = growth as untreated, 0 = no growth, -100 = all killed). The note with it: 10 µM unless noted.
For the compound `C#Cc1nc(C(C)=O)cs1`, the growth was 90.5% (inactive).

Turning to `Nc1c(C(=O)Nc2cccc(C(F)(F)F)c2)sc2nc3c(cc12)C(O)CCC3` (configuration not stated), the growth is 22.4% (inactive).

As for `CCOC(=O)c1c(NC(=O)CSc2n[nH]c3nc4ccccc4n23)sc(CC)c1C`, the growth was 68.6% (inactive).

As to `COc1cccc(-c2nn(-c3ccccc3)cc2-c2ccnc(NCCCNS(=O)(=O)c3cccc(F)c3)c2)c1`, the growth was -10.1% (active).

On to `O=C(O)c1ccc(CNc2ccc(C(=O)CCl)cc2)cc1`, for which the growth was 63.8% (inactive).

As for `COc1c(N2CC3CCCNC3C2)c(F)cc2c(=O)c(C(=O)N/N=C/c3ccc4c(c3)OCO4)cn(C3CC3)c12` (configuration not stated), the growth is 63.1% (inactive).

As to `CCN(CC)c1ccc(C(=N)c2ccc(N(C)C)cc2)cc1`, the growth is 5.37% (active).

On to `COc1cc(/C=C2\C(=O)N(CCCOc3cc(O)c4c(=O)cc(-c5ccccc5)oc4c3)c3ccccc32)cc(OC)c1O`, for which the growth was 89.4% (inactive).

As for `C=C1C(=O)O[C@H]2[C@H]1CC/C(COC(=O)CCCCCCC(=O)OC/C1=C/CC[C@@]3(C)O[C@H]3[C@H]3OC(=O)C(=C)[C@@H]3CC1)=C\CC[C@@]1(C)O[C@@H]21`, the growth is -23.9% (active).

With `O=C1c2ccccc2C(=O)c2c(NCCNCCO)ccc(NCCNCCO)c21`, the growth is -71.9% (active) and -54.1% (active) and -20.9% (active).

On to `O=C(/C=C/c1ccccn1)c1ccccc1O`, for which the growth was 41.6% (inactive) and 70.3% (inactive).

As to `O=Nc1c(-c2c(O)[nH]c3ncccc23)[nH]c2ccccc12`, the growth is 28.4% (inactive).

For the compound `O=C1OC(c2nc3ccccc3s2)=C/C1=C\c1ccc(O)cc1`, the growth is 114% (inactive).

With `CCCCCCCCCCCCNC(=O)N[C@H](C(=O)N[C@H]1/C=C/CCNC(=O)/C=C/[C@H](C)NC1=O)C(C)C`, the growth was -66.6% (active).

Take `COc1ccc(C(=O)C[C@]2(O)C(=O)Nc3c(Cl)ccc(Cl)c32)cc1`: the growth was -7.27% (active).

In the case of `Cc1ccc(NC(=O)N/C(N)=N/c2nc(=O)c3ccccc3s2)cc1`, the growth is 89.9% (inactive).

In the case of `COc1cc2ncnc(Nc3ccc(Oc4ccnc(C)c4)c(C)c3)c2cc1NC(=O)CC1CCSS1` (configuration not stated), the growth was -67% (active).

Regarding `O=C(Nc1cc(F)cc2cccnc12)c1cnc(N2CCOCC2)cn1`, the growth was 18.5% (inactive).

Regarding `CC1(C)C2CC1C1(/C=N\Nc3ccccc3)C(C2)C(C#N)(C#N)C1(C#N)C#N` (configuration not stated), the growth is 94.8% (inactive).

As to `COc1ccc(-c2nsc3c2NC(=O)CC3c2ccc3c(c2)OCO3)cc1` (configuration not stated), the growth is 10.3% (inactive).

As for `COc1ccc(-c2nnc(NC(=O)CN3CCN(c4cc5c(cc4F)c(=O)c(C(=O)O)cn5C4CC4)CC3)s2)cc1OC`, the growth is 93% (inactive).

In the case of `COc1cc(-c2nn(-c3cccc(NC(=O)CCN4CCN(c5ccccc5)CC4)c3)cc2-c2ccncc2)ccc1Cl`, the growth was 28.8% (inactive).

With `O=C(COc1ccc(C2SCC(=O)N2c2ccccc2)cc1)c1ccccc1` (configuration not stated), the growth is 85.3% (inactive).

As to `COc1cc(C2CC(c3ccc4c(c3)OCO4)=NN2c2ccccc2)cc(OC)c1OC` (configuration not stated), the growth is 75.7% (inactive).

With `CC(=O)Nc1ccc(-c2ccc3c(c2)NC(=O)/C3=C\c2ccc[nH]2)cc1`, the growth was -7.08% (active).

Take `Nc1cc(O)cc2cccnc12`: the growth is 109% (inactive).

Regarding `COc1ccc(/C=C/C(=O)c2cc3c(N)c(C(=O)Nc4ccccc4)sc3nc2C)cc1`, the growth was 15.3% (inactive).

Consider `CC1(C)NCCC[C@]2(C)[C@H]3C=CC4=C5C[C@](C)(CO)CC[C@]5(C)CC[C@@]4(C)[C@]3(C)CC[C@@H]12`, for which the growth was -79.5% [100 µM] (active).

In the case of `COc1ccccc1Cn1cc2c(c1)-c1oncc1CC2`, the growth is 6.66% (active).

Take `O=C1Nc2c(ccc(Cl)c2Cl)/C1=C\c1cc(C(F)(F)F)cc(C(F)(F)F)c1`: the growth is 7.18% (active).

`Cc1ccc(-c2cc(-c3ccc(Cl)cc3)nc(NC(=O)c3cccnc3)n2)cc1`: the growth was 106% (inactive).

On to `COC(=O)c1n[nH]c2ccc3nc(-c4cn[nH]c4C(F)(F)F)c4c(c3c12)CCCC4`, for which the growth is 73.8% (inactive).

Turning to `CCCOc1nc(SCCC)nc2c1cnn2-c1ccccc1`, the growth is 106% (inactive).

`Nn1c(N/N=C/c2nc3ccccc3s2)n[nH]c1=S`: the growth is 109% (inactive).

As for `NS(=O)(=O)c1ccc(-n2nc(-c3ccc(Br)cc3)ccc2=O)cc1`, the growth was 66% [100 µM] (inactive).

As for `O=C1c2ccccc2C(=O)c2c1ccc(C(=O)O)c2[N+](=O)[O-]`, the growth was 119% (inactive).

On to `C=CCn1c(SCC(=O)Nc2ccc(C(=O)/C=C/c3ccc(Cl)cc3)cc2)nnc1-c1c[nH]c2ccccc12`, for which the growth was 62.2% (inactive).
